Experimental data published in ChEMBL document CHEMBL4513216, “Probing the Open Global Health Chemical Diversity Library for Multistage-Active Starting Points for Next-Generation Antimalarials” (ACS Infect Dis, 2020).
Hit rate of the full screen: of about 68,000 compounds, about 2,700 (4%) showed an effect of 50% or more. This excerpt belongs to a sample that is enriched for strong results.

Test system: Plasmodium berghei
Assay: Screen against P. berghei liver stage (PbLuc), transformed with Luciferase, at 2uM
Type: functional, HepG2
Details: tested at 2 uM

| SMILES | INHIBITION [%] |
| --- | --- |
| COc1ccc(OC)c(C(C)NC(=O)Nc2nnc(C)s2)c1 (configuration not stated) | -10.7 |
| CN(C)CCn1c2c(ccc1=O)CCN(C(=O)c1ccoc1)CC2 | 17.31 |
| Cc1cccc(CN2CCC3(CC2)NC(=O)C[C@H]3c2cnn(C)c2)n1 | 14.65 |
| O=C(CN(C1=NCCCCC1)c1ccc(Cl)cc1)c1ccccc1 | -65.06 |
| CCNC(=O)C(C)NC(=O)Nc1ccccc1Cl (configuration not stated) | 12.43 |
| COc1ccccc1C(=O)N1Cc2cc(C)ccc2OCC1CN(C)C (configuration not stated) | -71.28 |
| COc1cccc(CNC(=O)N2CCCC(Cn3cc(CN)nn3)C2)c1 (configuration not stated) | 76.82 |
| Cc1cc(NC(=O)c2ccc(F)cc2Br)n(C)n1 | -0.9 |
| Cc1nc2n(n1)CC(NCc1cc(Cl)c3c(c1)OCCCO3)CC2 (configuration not stated) | 3.86 |
| COc1cccn(CC(=O)N(C)CCCOc2c(C)cccc2C)c1=O | -30.49 |
| Cc1cc(-c2cnc(C)nc2CN(C)C(=O)c2cc(C3CC3)on2)on1 | 51.57 |
| COc1ccc(C[C@H]2CN(C(=O)c3ccn(C)n3)CC[C@H]2OC)cc1 | 15.57 |
| CCN(Cc1ccc2c(c1)OCO2)S(=O)(=O)N(C)C(C)C | 41.99 |
| CCc1cnc(C)nc1NC(C)C(=O)Nc1cc(F)ccc1C (configuration not stated) | 20.32 |
| Cc1ccc(C)c2c1NC(=O)C2CC(=O)O (configuration not stated) | 42.8 |
| O=C(CC1CN(Cc2ccccc2)CCO1)Nc1ccsc1 (configuration not stated) | 19.53 |
| Cc1ccnc(NC(=O)c2c(C)oc(C)c2C)c1 | -18.78 |
| Cc1nn(C)c2sc(C(=O)N3CCCC(n4ccnc4C)C3)cc12 (configuration not stated) | 51.49 |
| O=C(NCc1cnn2cccnc12)C1CC2(CCNCC2)CN1 (configuration not stated) | -1.33 |
| Cn1c(C(F)(F)F)nn(CCNC(=O)CSCc2ccccc2)c1=O | -30.06 |
| COCc1nc(C(=O)N2CCCCC2Cn2cc(C)cn2)cs1 (configuration not stated) | 29.71 |
| CCN(Cc1nc2c(cnn2C)c(=O)[nH]1)Cc1ccco1 | 53.98 |
| Cc1nc(CN(C)C2CCCN(c3cccnn3)C2)no1 (configuration not stated) | 51.21 |
| COc1cccc(-c2ccc3nc(C4CCN(C(C)=O)CC4)nn3c2)c1 | -3.4 |

| SMILES | INHIBITION [%] |
| --- | --- |
| Cc1oc(-c2nc(C#N)c(NC(C)C)o2)cc1S(=O)(=O)N1CCCCC1 | 28.39 |
| CCCNC(=O)CCNC(=O)c1ccccc1N1CCOCC1 | -21.71 |
| COC(=O)CN(C(=O)c1ccc(Cl)o1)c1cccc(F)c1 | 34.65 |
| Cn1nc(C(=O)N2CCCC(n3cncn3)C2)ccc1=O (configuration not stated) | 8.06 |
| Cc1ccc(CN2CCCC3(CCCN3S(C)(=O)=O)C2)s1 (configuration not stated) | 51.26 |
| CNc1cccc(C2CCCN(C(=O)c3ccncc3)C2)n1 (configuration not stated) | 52.89 |
| CNC(=O)C1(c2cnccn2)CCCN1C(=O)c1ccn(C)n1 (configuration not stated) | 43.89 |
| Cc1noc(C)c1CN1CC[C@H]2OCC[C@@]2(C(=O)NC2CCCC2)C1 | -6.61 |
| COc1ccnc(N2CCC3(CC2)[C@H](O)C[C@@H]3OCCN(C)C)n1 | -2.96 |
| COc1c(CNC2CCCc3ccccc32)c(C(C)C)nn1C (configuration not stated) | 69.22 |
| Cc1nn(C)c(N(C)C)c1CNCc1cccnc1N1CCOCC1 | 28.81 |
| CC(C1CC1)N(C)C(=O)c1ccc(-n2ncc(C#N)c2N)cc1 (configuration not stated) | 26.2 |
| O=C1O[C@@H]2CN(C3CCOCC3)C[C@@H]2N1CCc1cccc(Cl)c1 | 19.46 |
| CNC(=O)CN1CCOCC12CCN(CCc1ccccc1)CC2 | 53.08 |
| Cc1nc(C)c(C(=O)N2CCc3nnc(C4CCCCN4C)n3CC2)s1 (configuration not stated) | 26.44 |
| Cc1cnc(N2CCc3c(CNc4ccnc(C)n4)cncc3C2)nc1 | -25.4 |
| CCN1CC(COc2ccc(OC)cc2)Oc2ccncc2S1(=O)=O (configuration not stated) | 18.99 |
| C[C@H]1C[C@H]2CN(C(=O)CCOc3ccccc3)CC[C@H]2O1 | -12.84 |
| O=C1O[C@@H]2CN(c3ncccn3)C[C@@H]2N1CCCc1ccc(F)cc1 | 17.48 |
| CC(c1ccncc1)n1cc2nc(N(C)C)[nH]cc-2c1=O (configuration not stated) | 20.82 |
| O=C(C1CCCCC1)N1CC2(CCNCC2)C1 | 27.1 |
| Cc1occc1C(=O)N1CCC(C(O)c2ccc(F)cc2)CC1 (configuration not stated) | 47.25 |
| CCn1cc(CNc2ccc(F)c(N3CCCS3(=O)=O)c2)cn1 | 67.51 |
| CC[C@@]1(O)CCN(CCCOc2ccc(C(N)=O)cc2)C[C@H]1O | -15.75 |

| SMILES | INHIBITION [%] |
| --- | --- |
| CC(CNC(=O)CCCn1cncn1)N1CCc2ccccc2C1 (configuration not stated) | -48.63 |
| CN(C)CCNC(=O)c1ccccc1NC(=O)c1cc(Cl)ccc1Cl | 13.39 |
| Cc1cccc(NCCNc2ccc(C#N)cn2)n1 | 60.79 |
| CCSCc1ccnc(NC(=O)C2CCOC2)c1 (configuration not stated) | 51.27 |
| Cc1cccc(CN2CCc3nnc(CN4CCCC4=O)n3CC2)n1 | -43.47 |
| Cc1noc(C)c1CN(C)CC(c1cccs1)N1CCOCC1 (configuration not stated) | 43.7 |
| Cc1c(Br)cccc1C(=O)NCC1CCNCC1 | 5 |
| c1cc(CN2CCc3ncc(CN4CCCCC4)n3CC2)cs1 | 33.47 |
| O=C(c1ccccn1)N1C[C@H]2CC[C@@H](C1)N(C(=O)CCc1cccs1)C2 | -89.49 |
| CS(=O)(=O)NC[C@@H]1OC[C@H]2CN(C(=O)c3ccccc3)CC[C@H]21 | 39.18 |
| Cc1nc(CN2CCCCC2CCc2ccc(O)cc2)co1 (configuration not stated) | 0.58 |
| Cn1cc(C(=O)N[C@@H]2CN(Cc3ccoc3)[C@@H]3CCCO[C@@H]32)cn1 | -6.61 |
| O=C(CN1CCOCC1)N1CCC(c2cc(N3CCCC3)ncn2)CC1 | 70.81 |
| CS(=O)(=O)N[C@@H]1CCO[C@]2(CCN(C(=O)c3cnccn3)C2)C1 | 9.14 |
| Cc1ccc(-c2ncc(C(=O)N3CCC[C@H](N)C3)c(O)n2)cc1 | 63.1 |
| CCn1nc(C)c(NC(=O)CCn2ncc3cc(C)ccc32)c1C | 24.79 |
| O=c1[nH]cnc2c1CCN(S(=O)(=O)c1ccc(Cl)cc1)C2 | 5.1 |
| COCCCNC(=O)CN(C)C(C)c1nc(C(C)C)no1 (configuration not stated) | 60.79 |
| Cc1oc(C(=O)O)cc1S(=O)(=O)Nc1cccc(-c2nccs2)c1 | 15.39 |
| CC(C)CNC(=O)C1=NOC2(CCN(Cc3ccc(C(C)C)cc3)C2)C1 (configuration not stated) | 32.09 |
| O=C(NC1CCC1)[C@@H]1C[C@@H]2CCN(CCc3ccccc3)C[C@H]2O1 | -39.67 |
| Cc1cc(C)c2ncn(CCOCCO)c(=O)c2c1 | 24.55 |
| COc1cc(N2C[C@@H]3COC[C@]3(C(=O)NCc3ccccn3)C2)ncn1 | -23.31 |
| C[C@@H]1CN(Cc2ccc(-c3ccncc3)cc2F)CC(C(N)=O)O1 (some centres not stated) | -11.35 |
